The list is not random: actives were taken first. Their share in the collection is about 1.7%.
BJeLR viability: BJeLR cell viability loss. BJeLR (HRASV12) viability, CellTiter-Glo ATP luminescence, 48 h. inhibition, % (test concentration not listed). 0.17% of 300,000 active. AID 1554; in the data active = inhibition above about 50%
SARS 3CLpro inh: SARS-CoV 3CLpro protease inhibition | P0C6X7 | recombinant SARS-CoV 3CLpro, quenched FRET peptide cleavage | inhibition, % at 6 µM | 0.14% of 290,000 active; in the data active = inhibition above about 12%
DUSP3 inh: inhibitors of human VHR1 phosphatase (DUSP3); P51452; recombinant VHR phosphatase, pNPP absorbance; inhibition, % at 13.3 µM; 0.52% of 290,000 active; in the data active = inhibition above about 50%
Target sequence (P51452 whole entry, looked up): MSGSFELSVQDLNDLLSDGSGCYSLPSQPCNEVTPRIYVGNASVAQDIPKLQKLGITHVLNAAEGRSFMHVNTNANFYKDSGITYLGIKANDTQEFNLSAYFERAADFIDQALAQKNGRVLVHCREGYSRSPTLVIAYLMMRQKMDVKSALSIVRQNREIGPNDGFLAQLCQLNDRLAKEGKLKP
Vc quorum ag: inducers of Vibrio cholerae quorum light production without autoinducers; V. cholerae BH1578 lux reporter, luminescence, 6 h; activation, % at 18.7 µM; 0.16% of 350,000 active; AID 588436; in the data active = activation mostly above about 9.7%, no sharp cut-off
PfHsp40 rescue: compounds rescuing yeast from Plasmodium falciparum HSP40 toxicity; S. cerevisiae expressing PfHsp40, growth rescue, ATP luminescence; 0.68% of 340,000 active; growth rescue, % at 12.5 µM; in the data active = growth rescue above about 28%, passing the limit was not always enough;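 note: yeast W303a lacking pdr1 and pdr3 grown in galactose medium; growth measured after three days at 30 °C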
MazEF act: increases E. coli MazEF RNase cleavage of RNA. 0.32% of 350,000 active. FAM/BHQ RNA-DNA oligo cleavage fluorescence, 5 h. P0AE70. AID 504720. activation, % at 20 µM; in the data active = activation above about 50%
Target sequence (P0AE70 whole entry, looked up): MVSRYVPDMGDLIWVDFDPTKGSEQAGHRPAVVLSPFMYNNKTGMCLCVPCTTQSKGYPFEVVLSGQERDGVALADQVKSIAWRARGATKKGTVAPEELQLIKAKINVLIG
An asterisk follows results filed as active; i = inactive; / = no result shown; + = active, no number.

SMILES	BJeLR viability	SARS 3CLpro inh	DUSP3 inh	Vc quorum ag	PfHsp40 rescue	MazEF act
COc1ccc(-c2cc3nc(-c4ccccc4)cc(N4CCCC(O)C4)n3n2)cc1 (configuration not stated)	4	3	12	0	66*	4
COc1cc2cc(/C=C/C(=O)c3ccco3)c(Cl)nc2cc1OC	-14	5	27	i	0	267*
C[C@@H]1CN([C@H](C)CO)C(=O)CCCn2nncc2CO[C@H]1CN(C)Cc1ccc(Oc2ccccc2)cc1	/	/	/	2	/	9
CCOc1cc(C(=O)NCc2ccc(C)cc2)ccc1OCC(=O)N1CCOCC1	-3	1	51*	i	1	-5
COc1cccc(OCc2cc(C(=O)N(C)C3CCCCC3)no2)c1	/	/	/	0	/	2
O=C(c1ccc(Cl)c(S(=O)(=O)NCc2ccccc2)c1)N1CCN(c2ccccn2)CC1	4	-3	54*	i	-2	-1
Nc1ccn([C@@H]2O[C@H](CNCc3ccc(OCC(=O)Nc4nccs4)cc3)[C@@H](O)[C@H]2O)c(=O)n1	/	/	/	0	/	5
COc1cc2c(C#N)c(N3CCN(C)CC3)nc(N)c2c(N)n1	-1	0	2	/	0	/
O=C(COC(=O)Cc1ccc(Br)cc1)NC1CC1	/	/	/	i	0	6
C/C(=N\NC(N)=O)c1ccccc1	0	2	10	i	-1	4
O=C(CNC(=O)c1ccccc1)NCCc1ccc(O)c(O)c1	-6	-4	59*	i	0	/
CCCCNC(=O)C1(C)CCCCN1C(=O)c1cncc(Br)c1 (configuration not stated)	/	/	/	9	/	/
CC(C)(C)c1ccc(CC(=O)N2CCC2(C)C(=O)NS(=O)(=O)c2ccc3c(c2)CCO3)cc1 (configuration not stated)	/	/	/	0	/	/
C=CCn1c(=O)c(C(=O)NCCc2ccccc2)c(O)c2ccccc21	0	2	27	-2	94*	-10
CNC(=O)c1nnsc1S(=O)c1ccc(Cl)cc1 (configuration not stated)	23	5	7	0	79*	11
Cc1cc(C)c(N=Cc2c(O)c3ccccc3oc2=O)c(C)c1	-10	1	30	i	66*	10
COc1ccc2nc(N3CCCC3)c(C#N)cc2c1	-23	-2	-19	5	-2	70*
CCN(CC)C(=O)[C@H]1CC(CC(=O)NCC23CC4CC(CC(C4)C2)C3)C(=O)N2CCc3c([nH]c4ccccc34)[C@]12C (some centres not stated)	/	/	/	i	2	4
CCn1c2ccc(F)cc2c2nc3ccccc3nc21	-5	0	22	-1	-1	1
CC(C)CCNC(=O)NC(=O)CSc1ccc(S(=O)(=O)N2CCOCC2)cn1	/	/	/	2	0	-10
Oc1ccccc1C1=Nc2ccccc2N=C(c2ccco2)C1	1	4	20	i	0	56*
O=C(O)COCC(=O)Nc1ccc(-n2nc(C(F)(F)F)cc2-c2cccs2)cc1	-12	2	-8	-1	2	-26
C[C@H]1CN(C2CCCCC2)C(=O)[C@@H]1CC(=O)Nc1ccccc1	/	/	/	0	/	6
Cc1cccc(NC(=O)[C@@H]2CCCN2C(=O)OC(C)(C)C)c1C	-8	0	-2	i	0	-1
N#Cc1c(N)nc(N2CCCC2)c(C#N)c1-c1ccc(Cl)cc1	0	0	-12	0	3	66*
SMILES	BJeLR viability	SARS 3CLpro inh	DUSP3 inh	Vc quorum ag	PfHsp40 rescue	MazEF act
O=C(CNC(=O)c1ccccc1)OCc1cccc(Br)c1	0	1	29	0	2	2
CC(C)N(C(=S)Nc1ccc(S(=O)(=O)N2CCOCC2)cc1)c1ccccc1	/	/	/	0	/	-12
O=C(Nc1nnc(SCc2cccnc2)s1)C1CC(=O)N(c2ccc(F)cc2)C1 (configuration not stated)	-1	-2	4	0	-1	-10
O=C(COC(=O)c1cc(Br)ccc1O)c1ccc(F)cc1	/	/	/	7	0	-4
COc1ccc(OC)c(N=Cc2c(O)c3ccccc3oc2=O)c1	-3	-4	8	0	0	78*
Cc1cc(COc2ccccc2)oc1C(=O)O	-12	-4	-2	1	-1	7
CCC(=O)N1CCC1(C)C(=O)Nc1ccc2nc(C)ccc2c1 (configuration not stated)	/	/	/	0	/	/
Oc1ccccc1-c1csc(-c2ccccc2)n1	1	2	-8	0	4	4
COc1ccc(NC(=O)CC2(CC(=O)O)CCCC2)cc1	-3	2	24	i	0	4
Cc1ccc2c(n1)sc1c(-c3ccccc3)c(C#N)c(N)nc12	-1	-6	17	-1	0	52*
CCn1c(CNC(=O)c2cccc(C)c2)nnc1SCC(=O)NC1=NCCS1	10	-1	52*	-1	-2	4
O=C(CCN1C(=O)/C(=C/c2ccccc2)SC1=S)NNC(=O)c1ccncc1	7	1	19	i	0	135*
C=Cn1cc[n+](CC(=O)c2ccc(OC)cc2)c1	-1	-7	-22	0	10	0
CCCCCCOC(=O)CCc1c(C)nc(N)[nH]c1=O	12	0	52*	i	-1	0
COc1ccc(CNC(=O)CN(Cc2ccccc2)S(=O)(=O)c2ccc(Cl)cc2)cc1	14	0	10	0	2	-6
CCCNC(=O)c1cc(C2CCCCN2C(=O)c2ccc3c(c2)CCO3)on1 (configuration not stated)	/	/	/	i	/	/
Cc1cc(/C=C(\C#N)C(=O)N2CCCCC2)cc(C)c1O	-5	-2	58*	-5	0	-6
COc1cc(/C=N/NC(=O)c2cnccn2)cc(OC)c1OC	8	-5	1	i	66*	3
Cc1ccc(OCC(=O)Nc2ccc(S(=O)(=O)Nc3ccccn3)cc2)c(C)c1	-7	3	56*	-3	1	-2
CCC1(CC)NC(=O)N(CC(=O)OCC(=O)Nc2ccc(OC(F)(F)F)cc2)C1=O	/	/	/	4	-1	0
CC(C)c1ccc(Nc2nc(N3CCOCC3)nc(N3CCOCC3)n2)cc1	/	/	/	0	/	6
COc1ccc(OC)c2sc(N(CCCN(C)C)C(=O)c3ccc(S(=O)(=O)N4CCc5ccccc5C4)cc3)nc12	89*	/	/	/	/	/
CCn1c(/C=C/c2ccc(O)cc2)nc2ccccc2c1=O	-15	-1	8	1	1	1
O=C(CCN1C(=O)/C(=C/c2ccccc2)SC1=S)NCCCN1CCOCC1	-9	-4	28	0	0	5
O=C(COc1ccc([N+](=O)[O-])cc1)Nc1nc(-c2ccccn2)cs1	3	/	/	5	271*	-6
COc1ccc(C(=O)Nc2nnc(C)s2)cc1S(=O)(=O)N1CCOCC1	/	/	/	0	1	1
Cc1cc(F)ccc1S(=O)(=O)N(C(=O)c1ccncc1)c1ccc(OC(=O)c2ccncc2)cc1	-8	3	6	i	422*	-2

High-throughput results: PubChem, several laboratories
